Screening results as filed in PubChem BioAssay.
A selection: hits, their analogues and other compounds. The true share with any hit is near 2.1%.
Abeta yeast res – compounds reversing amyloid beta toxicity in yeast; 410,000 compounds, 0.063% hits; yeast expressing A-beta42, growth rescue, OD600, 48 h; response scale: 0% DMSO, 100% iron-clioquinol control; Potency, µM (series often up to 46.1 µM), actives largely listed as activators; also: nearly all actives have a fitted effect of over 55% in size
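Yeast growth medium received pinned compounds, then yeast cells expressing toxic A-beta were added; plates incubated at 30 C for 48 hr. Growth read as absorbance at 600 nm, normalized to DMSO and equimolar FeCl3 plus clioquinol controls.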
FUS suppressor – FUS proteinopathy suppression in yeast; S. cerevisiae FUS-expressing, growth rescue, OD600, 24 h; Potency, µM (series often up to 76.6 µM), actives largely listed as activators; 390,000 compounds, 0.24% hits;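 also: plate controls were DMSO vehicle for no effect and reference control for full effect; nearly all actives have a fitted effect of over 55% in size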
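FUS-expressing yeast, raffinose-pregrown, induced in 2% galactose minimal medium at OD 0.005; compounds in a dilution series, 24hr at 30C. Growth restoration read as absorbance at 600 nm. CP55940 positive control, DMSO negative.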
TDP-43 yeast inh – rescues yeast growth from TDP-43 toxicity; AID 652104; Potency, µM (top dose mostly 46.1 µM), for inactives: top-dose growth rescue (activation), usual class: activators; TDP-43 expressing yeast growth rescue, BacTiter-Glo, 24 h; 410,000 compounds, 1.8% hits; also: % of control where 0% means no effect; nearly all actives have a fitted effect of over 50% in size
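Yeast expressing TDP-43 (pregrown in raffinose, seeded at OD600=0.02 in galactose medium) exposed to compounds 24 hr at 30 deg C. Growth read by BacTiter-Glo luminescence; rescue of toxicity appears as increased signal.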
aSyn yeast inh – inhibitors of alpha-synuclein toxicity in yeast | Yeast expressing alpha-synuclein, growth rescue, BacTiter-Glo, 24 h | Potency, µM (titrated, usually from 46.1 µM), without a hit: top-dose growth rescue (activation), hits mostly activators | 370,000 compounds, 0.14% hits | AID 652106; also: % of control where 0% means no effect; nearly all actives have a fitted effect of over 65% in size
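Rescue of yeast growth: cells expressing toxic alpha-synuclein, induced in galactose at OD600 0.02, incubated with compound 24 h at 30 C. ATP luminescence quantified growth; inhibitors of toxicity appear as activators.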
* hit, by the source's call; i = inactive; ? = inconclusive; · = not tested or not shown; [ ] = remark or other dose. Calls follow the shape of the dose curve; as a rule, active = well fitted curve in the direction sought with a large enough effect; inconclusive = small, poorly fitted or top-dose-only effect, or another doubt; inactive = no such curve, though single readings can be large; an effect the other way counts as inactive or inconclusive. Potency is read from the fitted curve at half-maximal effect.

SMILES | Abeta yeast res | FUS suppressor | TDP-43 yeast inh | aSyn yeast inh
C[C@H]1[C@H](NC(=O)c2ccc(Cl)c(Cl)c2)CC[C@@]23CCCN2C(=O)CCC[C@@H]13 | · | i | · | ·
C/C(=C\c1ccccc1)C(=O)Nc1nccs1 | i | i | 11µM* | -13%
CCOC(=O)C1=NN(C(=O)c2ccc(C)cc2)C(O)(c2ccc(Cl)cc2)C1 (centres undefined) | i | ? | 13µM* | ?
O=C(c1ccco1)N1CCN(c2nc3ccc(Cl)cc3s2)CC1 | i | i | 11µM* | ·
Cc1cccc2sc(N(Cc3cccnc3)C(=O)COc3ccccc3)nc12 | i | i | 11µM* | ·
CCOC(=O)c1ccc(NC(=O)CSc2nc(-c3cccs3)cc(C(F)(F)F)c2C#N)cc1 | i | i | 11% | -4%
Cc1ccc(C2Nc3cccc4cccc(c34)N2)s1 | i | · | 10µM* | -10%
COc1ccc(Cl)cc1NC(=S)NCCc1ccc(S(N)(=O)=O)cc1 | i | i | -5%[9.22 µM] | -5%
COc1ccc(C(=O)NNC(=S)NC(=O)c2ccc(OC)cc2)cc1 | ? | i | 19% | 13%
COc1ccccc1N1CCN(C(=O)c2cnn(C(C)(C)C)c2C2CCN(C(=O)OC(C)(C)C)CC2)CC1 | i | i | 23% | ·
Cc1ccc(OCC(=O)Nc2ccc(Cl)cc2)c([N+](=O)[O-])n1 | i | i | 13µM* | 2%
O=C(COC(=O)/C=C/c1ccccc1)NCc1ccco1 | i | i | 5% | -4%
COc1ccc(N2C(=O)c3ccccc3NC(=O)C2C(=O)NCc2ccco2)cc1 (centres undefined) | i | i | 14% | 0%
Cc1ccc(SCCNS(=O)(=O)c2ccc(F)cc2)cc1 | i | i | ? | 17%
O=C(CCl)Nc1cccc(-c2cnc3ccccc3n2)c1 | i | i | 13µM* | 6%
Cc1ccc(CN2C(=O)C(Cc3ccccc3)Nc3ncnc(N4CCN(c5ccccc5)CC4)c32)cc1 (centres undefined) | i | 25µM* | -15% | 19%
Cc1nc(SCc2cccc(Oc3ccccc3)c2)n[nH]1 | i | i | 28µM* | -32%
CCOc1ccc(NC(=O)Cc2csc(COc3cccc(C)c3)n2)cc1 | i | i | 22%[9.22 µM] | ·
O=C(NCCc1csc(-c2ccc(Cl)cc2)n1)c1cccs1 | i | i | 18µM* | ·
O=C(Nc1nccs1)C1(c2ccc(Cl)cc2)CC1 | i | i | 19% | -1%
Cc1ccc2[nH]cc(C(c3ccccc3)c3cccs3)c2c1 (centres undefined) | i | i | 8.9µM* | ·
CCNC(=S)NN=C1c2ccccc2-c2ccccc21 | i | i | 13µM* | -5%
COc1ccccc1Cc1c(-c2ccccc2)nc2ccc(Br)cn12 | i | i | 35µM* | -1%
Nc1nc(SCc2ccccc2)ns1 | i | i | 30% | 0%
COc1ccc2sc(-c3ccccc3OC)c(-c3ccc(O)cc3)c2c1 | i | ? | -91% | -62%
SMILES | Abeta yeast res | FUS suppressor | TDP-43 yeast inh | aSyn yeast inh
COc1ccc2c(C)cc(=S)[nH]c2c1 | i | i | 13µM* | 2%
CNc1ncnc2c1ncn2[C@H]1CN(CCN2CCOCC2)C[C@@H](CO)O1 | i | i | 13% | 0%
c1ccc2sc(NCC3CCCO3)nc2c1 (centres undefined) | i | i | 3%[0.397 µM] | -3%
Cc1cccc(-c2nc(C)c(CCNC(=O)c3cccs3)s2)c1 | i | i | 16µM* | -22%
Cc1ccc(S(=O)(=O)N(C)CC(=O)Nc2nnc(CC(C)C)s2)cc1 | i | i | 17% | 9%
CCOC(=O)Cc1c(-c2cccc(Cl)c2)nc2c3ccccc3ccn12 | i | i | 13µM* | 1%
COc1ccc(C)c2sc(N3CCN(C(=O)c4cccc(F)c4)CC3)nc12 | i | i | 19% | ·
Cc1ccc(NC(=O)c2ccoc2C)cc1C | i | i | -17% | -1%
CN1c2ccccc2SC2C(c3ccccc3)=NOC21 (centres undefined) | i | i | 18µM* | 9%
COc1ccc(-n2ncc3c2CC(C)(C)CC3NC(=O)c2ccc(OC)o2)cc1 (centres undefined) | i | i | 0% | 10%
CN(C)c1ccc(C(=O)c2ccccc2)cc1 | i | i | 13µM* | -10%
C#CCOC(=O)C(NC(=O)c1ccccc1)=C1CCCCC1 | i | i | 16% | 9%
